Results filed as inconclusive are left out. Unmarked numbers belong to inactive results. Activity calls are given as the source filed them. Calls follow the shape of the dose curve; as a rule, active = well fitted inhibition curve with a large enough effect; inconclusive = small, poorly fitted or top-dose-only effect; inactive = flat fitted curve, though single readings scatter.
The compounds below were run on HaCat (assay: Cytotoxic Profiling of Annotated Libraries Using Quantitative High-Throughput Screening (AID 1296008; also: nearly all actives have a fitted effect of over 60% in size)). Conditions: Five cell lines viability, CellTiter-Glo ATP luminescence, 48-72 h; max response: active compounds read low.
In short: (§1)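 Cytotoxicity was measured as CellTiter-Glo ATP luminescence, read after 10 min at room temperature. Compound treatment of the cells lasted 48 or 72 hr at 37 degrees Celsius in a qHTS format.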
For CN1CC(=O)N2[C@H](c3ccc4c(c3)OCO4)c3[nH]c4ccccc4c3C[C@@H]2C1=O, the outcome was “inactive”.
With COc1ccc2cc(C=O)ccc2c1 the outcome was “inactive”.
Compound CN1Cc2cc(C(=O)N3CCC(C4CCNCC4)CC3)ccc2NC(CC(=O)O)C1=O (stereo not drawn) has a max response of -7.2%.
Clc1ccc2c(c1)Nc1ccccc1S2 was tested, and the max response was -13.4%.
CNC[C@H](O)[C@@H](O)[C@H](O)[C@H](O)CO was tested, and the max response was -3.04%.
For CC(=O)[C@H]1CC[C@H]2[C@@H]3C=CC4=CC(=O)CC[C@@]4(C)[C@@H]3CC[C@]12C, the max response was -26.7% and the outcome was “inactive”.
c1ccc2c(c1)CCc1ccccc1N2 gave a max response of -8.39%.
With CN1N=C(C(N)=O)CCC1=O the outcome was “inactive”.
In the case of O=C1CC(c2ccc(Cl)cc2)CC(=O)N1, the outcome is reported as “inactive”.
Compound Nc1c[n+](N2CCOCC2)no1 has a max response of -23.5%.
For O=[N+]([O-])c1cncn1CCN1CCOCC1, the max response was -14.4%.
In the case of CCOC(=O)C(=O)CCc1ccccc1, the outcome is reported as “inactive”.
For O=C(CCCl)NCc1ccccc1, the outcome was “inactive”.
With COC(=O)/C=C(/C)N the outcome was “inactive”.
For C=C(C)C(=O)OCC(O)CO (stereo not drawn), the outcome was “inactive”.
In the case of COc1cc(OC)nc(O[C@H](C(=O)O)C(OC)(c2ccccc2)c2ccccc2)n1, the outcome is reported as “inactive”.
O=C(O)C1CCC1 gave a max response of 1.71%.
CC(C)(C)c1nnc(NS(=O)(=O)c2ccccc2)s1 was tested, and the outcome was “inactive”.
Compound O=C(O)C(=O)Nc1cccc(-c2nn[nH]n2)c1 has a max response of -5.35%.
For O=C1NC(c2ccccc2)(c2ccccc2)C(=O)N1COP(=O)(O)O, the max response was -3.47%.
O=C(NN1CCCC1)NS(=O)(=O)c1ccc(Cl)cc1 was tested, and the max response was -45.6%.
With CCOC(=O)c1ccc(O)c(O)c1 the max response was -0.432%.
Cc1ccccc1C(=O)N1CC/C(=N\OS(=O)(=O)O)c2ccc(Cl)cc21 was tested, and the max response was -13.2%.
Cc1cccc(OCC(O)CNC(C)(C)C)c1C (stereo not drawn) was tested, and the outcome was “inactive”.
COC(=O)/C=C\C(=O)OC was tested, and the outcome was “inactive”.
In the case of COc1ccc(CCC(C)=O)cc1, the outcome is reported as “inactive”.
With CC(=O)N(c1onc(C)c1C)S(=O)(=O)c1ccc(N)cc1 the outcome was “inactive”.
For CC(C)C(=O)Nc1cccc(C(F)(F)F)c1, the outcome was “inactive”.
With O=C(CCCCC(=O)Nc1c(I)cc(I)c(C(=O)O)c1I)Nc1c(I)cc(I)c(C(=O)O)c1I the max response was 4.99%.
C[C@H]1C[C@@H]2[C@H]([C@@H](O)C[C@@]3(C)[C@H]2CC[C@]3(O)C(=O)CO)[C@@]2(C)C=CC(=O)C=C12 was tested, and the outcome was “inactive”.
O=C(O)c1ccc(OCCN2CCCCC2)cc1 was tested, and the outcome was “inactive”.
In the case of CCN(CC)C(=O)C1CN2CCc3cc(OC)c(OC)cc3C2CC1OC(C)=O (stereo not drawn), the outcome is reported as “inactive”.
CC(=O)N1CCN(c2ccc(O)cc2)CC1 was tested, and the outcome was “inactive”.
Work on C/C(=N\O)[C@@H](C)NCC(C)(C)CN[C@H](C)/C(C)=N/O yielded a max response of -13.6%.
Cc1c(F)cc2c(=O)c(C(=O)O)cn3c2c1CCC3C (stereo not drawn) gave a max response of -5.41%.
CCN(CC)CC(=O)OCC(=O)[C@@]1(O)CC[C@H]2[C@@H]3CCC4=CC(=O)CC[C@]4(C)[C@H]3[C@@H](O)C[C@@]21C was tested, and the outcome was “inactive”.
For CC(C)(C)c1cc(C=O)cc(C(C)(C)C)c1O, the outcome was “inactive”.
In the case of CC(C)N(CCC(=O)c1ccc2ccccc2c1)Cc1ccccc1, the outcome is reported as “inactive; activator”.
NC(=O)NC1N=C([O][Al])NC1=O (stereo not drawn) gave a max response of 3.4%.

What follows are compounds tested on KB-3-1 in the same assay as above. Conditions: Five cell lines viability, CellTiter-Glo ATP luminescence, 48-72 h; max response: active compounds read low.
In short: as §1
With CC(=O)[C@H]1CC[C@H]2[C@@H]3C=CC4=CC(=O)CC[C@@]4(C)[C@@H]3CC[C@]12C the max response was -2.29%.
O=C(NN1CCCC1)NS(=O)(=O)c1ccc(Cl)cc1 showed a max response of 5.98%.
In the case of Cc1ccccc1C(=O)N1CC/C(=N\OS(=O)(=O)O)c2ccc(Cl)cc21, the max response is reported as 9.71%.
% is scaled to controls: 0 for no effect and ±100 for the full control effect.
